# According to ChEMBL document CHEMBL5724796, “Tm Shift (DSF) assay results for EUbOPEN Chemogenomics Library” (2024):
# Experiments:
# Settings in all cases: Compound concentration 20.0 uM
# [1] = molecular target: Tyrosine-protein kinase ABL1 (Homo sapiens) (UniProt P00519)
# [2] = molecular target: Bromodomain-containing protein 4 (Homo sapiens) (UniProt O60885)
# [3] = molecular target: Cyclin-dependent kinase 2 (Homo sapiens) (UniProt P24941)
# [4] = molecular target: Casein kinase I isoform delta (Homo sapiens) (UniProt P48730)
# [5] = molecular target: Glycogen synthase kinase-3 beta (Homo sapiens) (UniProt P49841)
# [6] = molecular target: Mitogen-activated protein kinase 1 (Homo sapiens) (UniProt P28482)
# [7] = molecular target: T1, Aurora kinase A (Homo sapiens) (UniProt O14965)
# T1 sequence (whole entry): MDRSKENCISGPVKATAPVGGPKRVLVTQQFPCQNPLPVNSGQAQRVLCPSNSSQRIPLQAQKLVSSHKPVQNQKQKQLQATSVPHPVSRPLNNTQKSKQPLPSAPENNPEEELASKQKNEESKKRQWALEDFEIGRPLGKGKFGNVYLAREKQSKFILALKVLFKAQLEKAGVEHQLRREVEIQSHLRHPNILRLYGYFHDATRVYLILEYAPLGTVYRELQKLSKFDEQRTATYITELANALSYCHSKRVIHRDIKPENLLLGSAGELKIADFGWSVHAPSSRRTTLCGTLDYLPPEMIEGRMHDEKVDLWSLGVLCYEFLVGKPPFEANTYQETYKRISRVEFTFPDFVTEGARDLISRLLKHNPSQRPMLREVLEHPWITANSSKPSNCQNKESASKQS
# [8] = molecular target: T2, Transcription intermediary factor 1-alpha (Homo sapiens) (UniProt O15164)
# T2 sequence (whole entry): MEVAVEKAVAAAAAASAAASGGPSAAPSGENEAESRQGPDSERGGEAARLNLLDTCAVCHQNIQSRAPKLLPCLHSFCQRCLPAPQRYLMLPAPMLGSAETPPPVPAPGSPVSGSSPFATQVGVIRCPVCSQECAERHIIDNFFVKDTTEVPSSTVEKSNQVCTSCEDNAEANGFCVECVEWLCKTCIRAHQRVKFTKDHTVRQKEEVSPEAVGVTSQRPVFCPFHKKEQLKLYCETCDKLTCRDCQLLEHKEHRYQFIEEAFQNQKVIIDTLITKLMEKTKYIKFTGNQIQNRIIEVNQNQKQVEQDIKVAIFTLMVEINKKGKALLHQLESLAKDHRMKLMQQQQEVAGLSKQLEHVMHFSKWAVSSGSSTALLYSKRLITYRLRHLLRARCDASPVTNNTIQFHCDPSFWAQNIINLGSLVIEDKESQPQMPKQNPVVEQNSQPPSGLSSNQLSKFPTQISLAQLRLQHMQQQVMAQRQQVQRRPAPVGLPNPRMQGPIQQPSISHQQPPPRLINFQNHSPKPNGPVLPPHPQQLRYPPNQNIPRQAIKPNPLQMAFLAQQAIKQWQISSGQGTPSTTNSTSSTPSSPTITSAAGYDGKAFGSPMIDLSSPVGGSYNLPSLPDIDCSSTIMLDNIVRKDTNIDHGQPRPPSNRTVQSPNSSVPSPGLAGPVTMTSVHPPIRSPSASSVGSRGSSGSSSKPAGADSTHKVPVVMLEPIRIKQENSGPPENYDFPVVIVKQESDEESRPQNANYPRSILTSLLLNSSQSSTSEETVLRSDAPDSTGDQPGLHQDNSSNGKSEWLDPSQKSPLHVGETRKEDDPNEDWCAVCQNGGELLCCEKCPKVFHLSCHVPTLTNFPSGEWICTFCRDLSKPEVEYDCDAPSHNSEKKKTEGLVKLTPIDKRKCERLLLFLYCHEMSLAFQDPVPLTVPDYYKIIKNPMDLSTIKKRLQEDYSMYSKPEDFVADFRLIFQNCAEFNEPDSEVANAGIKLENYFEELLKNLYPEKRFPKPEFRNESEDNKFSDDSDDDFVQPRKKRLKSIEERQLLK
# Glycogen synthase kinase-3 beta (Homo sapiens), sequence (P49841 whole entry, looked up): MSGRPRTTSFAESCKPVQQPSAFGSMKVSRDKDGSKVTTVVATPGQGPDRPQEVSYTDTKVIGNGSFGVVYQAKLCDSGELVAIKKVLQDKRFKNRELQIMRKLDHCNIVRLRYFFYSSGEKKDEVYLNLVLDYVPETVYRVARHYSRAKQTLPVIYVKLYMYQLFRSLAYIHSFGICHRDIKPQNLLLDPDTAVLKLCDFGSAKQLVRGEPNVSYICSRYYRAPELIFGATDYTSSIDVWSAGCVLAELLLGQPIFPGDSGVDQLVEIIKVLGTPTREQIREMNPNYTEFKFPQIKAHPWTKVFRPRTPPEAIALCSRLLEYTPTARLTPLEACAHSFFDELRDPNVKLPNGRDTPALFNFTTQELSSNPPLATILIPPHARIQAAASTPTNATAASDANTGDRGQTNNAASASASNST
# Mitogen-activated protein kinase 1 (Homo sapiens), sequence (P28482 whole entry): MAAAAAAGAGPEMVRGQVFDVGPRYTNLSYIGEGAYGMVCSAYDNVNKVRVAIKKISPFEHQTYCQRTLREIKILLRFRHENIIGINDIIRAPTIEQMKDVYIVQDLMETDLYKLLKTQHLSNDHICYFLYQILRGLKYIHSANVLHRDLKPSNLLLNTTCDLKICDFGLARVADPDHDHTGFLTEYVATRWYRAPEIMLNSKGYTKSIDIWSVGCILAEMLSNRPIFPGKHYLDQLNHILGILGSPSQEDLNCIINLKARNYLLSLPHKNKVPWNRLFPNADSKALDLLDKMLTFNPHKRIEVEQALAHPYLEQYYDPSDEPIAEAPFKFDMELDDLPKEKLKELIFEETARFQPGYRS
# Casein kinase I isoform delta (Homo sapiens), sequence (P48730 whole entry, looked up, canonical isoform): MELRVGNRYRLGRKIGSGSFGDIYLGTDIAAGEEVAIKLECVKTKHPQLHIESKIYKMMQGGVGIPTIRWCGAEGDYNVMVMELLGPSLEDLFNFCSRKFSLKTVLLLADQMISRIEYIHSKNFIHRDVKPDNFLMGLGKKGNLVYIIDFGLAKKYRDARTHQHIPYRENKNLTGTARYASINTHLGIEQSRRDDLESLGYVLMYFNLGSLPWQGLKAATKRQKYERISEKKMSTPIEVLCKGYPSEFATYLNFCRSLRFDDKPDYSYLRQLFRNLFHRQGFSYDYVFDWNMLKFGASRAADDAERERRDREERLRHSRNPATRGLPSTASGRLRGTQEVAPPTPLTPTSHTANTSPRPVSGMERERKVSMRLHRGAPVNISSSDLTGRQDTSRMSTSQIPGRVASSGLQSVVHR
# Tyrosine-protein kinase ABL1 (Homo sapiens), sequence (P00519 whole entry): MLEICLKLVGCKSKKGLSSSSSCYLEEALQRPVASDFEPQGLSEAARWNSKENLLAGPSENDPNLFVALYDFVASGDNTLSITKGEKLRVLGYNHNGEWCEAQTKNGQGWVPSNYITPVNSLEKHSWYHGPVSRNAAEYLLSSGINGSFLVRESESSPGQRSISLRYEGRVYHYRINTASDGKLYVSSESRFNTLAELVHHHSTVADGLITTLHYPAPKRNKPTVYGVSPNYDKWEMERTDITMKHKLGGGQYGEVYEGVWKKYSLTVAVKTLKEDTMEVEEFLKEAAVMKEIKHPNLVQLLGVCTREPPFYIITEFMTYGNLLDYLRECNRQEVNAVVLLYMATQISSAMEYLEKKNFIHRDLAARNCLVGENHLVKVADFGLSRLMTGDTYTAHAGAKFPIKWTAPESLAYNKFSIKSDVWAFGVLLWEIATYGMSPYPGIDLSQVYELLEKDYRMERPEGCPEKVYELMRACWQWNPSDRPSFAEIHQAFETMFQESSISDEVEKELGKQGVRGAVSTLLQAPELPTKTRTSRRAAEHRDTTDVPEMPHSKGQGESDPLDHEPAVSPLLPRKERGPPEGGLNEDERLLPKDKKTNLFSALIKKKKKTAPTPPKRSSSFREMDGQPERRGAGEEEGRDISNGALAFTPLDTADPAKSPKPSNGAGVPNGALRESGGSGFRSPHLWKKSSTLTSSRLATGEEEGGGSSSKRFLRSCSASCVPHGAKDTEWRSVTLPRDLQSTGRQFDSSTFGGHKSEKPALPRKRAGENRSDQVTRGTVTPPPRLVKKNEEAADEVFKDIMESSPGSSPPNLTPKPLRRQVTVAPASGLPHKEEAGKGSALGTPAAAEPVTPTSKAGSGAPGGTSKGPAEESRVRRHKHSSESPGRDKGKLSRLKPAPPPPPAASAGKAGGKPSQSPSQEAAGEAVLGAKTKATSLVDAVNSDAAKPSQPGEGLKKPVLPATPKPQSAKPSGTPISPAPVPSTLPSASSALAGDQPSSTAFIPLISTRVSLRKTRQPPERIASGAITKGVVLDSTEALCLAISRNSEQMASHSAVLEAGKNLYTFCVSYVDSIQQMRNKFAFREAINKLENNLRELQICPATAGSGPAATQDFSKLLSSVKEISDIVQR
smiles,measurement,setting,value
C[C@H](CN[C@@H](C(=O)Nc1ccc(-c2cnn(C)c2)cn1)c1ccccc1)c1ccc(C#N)cc1,ΔTm,[1],-0.21 °C
same,ΔTm,[2],-5.89 °C
same,ΔTm,[3],-3.07 °C
same,ΔTm,[4],1.03 °C
same,ΔTm,[5],-2.94 °C
same,ΔTm,[6],-4.97 °C
same,ΔTm,[7],-1.84 °C
same,ΔTm,[8],-1.37 °C
N=C(N)NC(=O)c1cnn(-c2cccc3ncccc23)c1C1CC1,ΔTm,[1],0.57 °C
same,ΔTm,[2],-3 °C
same,ΔTm,[3],-0.15 °C
same,ΔTm,[4],-0.36 °C
same,ΔTm,[5],-0.31 °C
same,ΔTm,[6],0.09 °C
same,ΔTm,[7],-2.42 °C
same,ΔTm,[8],-0.58 °C
N=C(N)SCc1ccc(CN2C(=O)C(=O)c3cc(C(F)(F)F)ccc32)cc1,ΔTm,[1],-0.91 °C
same,ΔTm,[2],-2.92 °C
same,ΔTm,[3],0.03 °C
same,ΔTm,[4],0.19 °C
same,ΔTm,[5],-0.71 °C
same,ΔTm,[6],0.42 °C
same,ΔTm,[7],-1.8 °C
same,ΔTm,[8],0 °C
Cc1nccn1CC1CCc2c(c3ccccc3n2C)C1=O (configuration not stated),ΔTm,[1],0.4 °C
same,ΔTm,[2],-1.31 °C
same,ΔTm,[3],-0.09 °C
same,ΔTm,[4],-0.21 °C
same,ΔTm,[5],-0.4 °C
same,ΔTm,[6],0.1 °C
same,ΔTm,[7],-1.95 °C
same,ΔTm,[8],0.35 °C
CC1(NC(=O)COc2cccc(-c3nc4c(c(Nc5ccc(-c6cn[nH]c6)cc5)n3)CN(C3CCC3)CC4)c2)CC1,ΔTm,[1],0.81 °C
same,ΔTm,[2],-2.72 °C
same,ΔTm,[3],0.02 °C
same,ΔTm,[4],-0.75 °C
same,ΔTm,[5],-0.18 °C
same,ΔTm,[6],0.14 °C
same,ΔTm,[7],0.11 °C
same,ΔTm,[8],-0.35 °C
CC(=O)N1CCN([C@H]2CCC[C@@H](NC(=O)c3cc4c(F)ccc(C)c4[nH]3)C2)CC1,ΔTm,[1],0.05 °C
same,ΔTm,[2],-1.42 °C
same,ΔTm,[3],0.08 °C
same,ΔTm,[4],0.26 °C
same,ΔTm,[5],-1.37 °C
same,ΔTm,[6],0.01 °C
same,ΔTm,[7],-0.09 °C
same,ΔTm,[8],-1.38 °C
O=S(=O)(O)c1ccc2cc(/N=N/c3cc(S(=O)(=O)O)c4cccnc4c3O)ccc2c1,ΔTm,[1],0.53 °C
same,ΔTm,[2],-2.44 °C
same,ΔTm,[3],2.89 °C
same,ΔTm,[4],0.85 °C
same,ΔTm,[5],1.3 °C
same,ΔTm,[6],-3.54 °C
same,ΔTm,[7],-2.45 °C
same,ΔTm,[8],-1.13 °C
NCCOCCOCCNC(=O)Cc1ccc(Nc2nc(NCc3ccc(F)cc3)nc(NCC3CCCCC3)n2)cc1,ΔTm,[1],0.61 °C
same,ΔTm,[2],-3.77 °C
same,ΔTm,[3],0.63 °C
same,ΔTm,[4],0.54 °C
same,ΔTm,[5],0 °C
same,ΔTm,[6],0.37 °C
same,ΔTm,[7],-2.14 °C
same,ΔTm,[8],-0.27 °C
O=C(NCC1(c2nc(-c3ccccc3)cs2)CCOCC1)c1cccc(-c2noc(C(F)(F)F)n2)c1,ΔTm,[1],0 °C
same,ΔTm,[2],-2.25 °C
same,ΔTm,[3],0.39 °C
same,ΔTm,[4],0.15 °C
same,ΔTm,[5],-0.34 °C
same,ΔTm,[6],-4.88 °C
same,ΔTm,[7],-0.64 °C
same,ΔTm,[8],-1.09 °C
Cc1c(NC(=O)c2cc(C(N)=O)nc3cc(F)ccc23)c(C(F)(F)F)nn1Cc1ccc(C#N)cc1,ΔTm,[1],0.61 °C
same,ΔTm,[2],-2.09 °C
same,ΔTm,[3],0.06 °C
same,ΔTm,[4],0.03 °C
same,ΔTm,[5],0.78 °C
same,ΔTm,[6],0.34 °C
same,ΔTm,[7],-2.13 °C
same,ΔTm,[8],1.34 °C
N[C@@H](CC(=O)Nc1ccc(Oc2cc(F)c(F)cc2Br)cc1)C(=O)O,ΔTm,[1],0.75 °C
same,ΔTm,[2],-3.05 °C
same,ΔTm,[3],-0.04 °C
same,ΔTm,[4],0.11 °C
same,ΔTm,[5],-0.55 °C
same,ΔTm,[6],0.24 °C
same,ΔTm,[7],-2.19 °C
same,ΔTm,[8],0.54 °C
Cc1c(Nc2ccc(S(=O)(=O)N3CCN(C)CC3)cc2F)nc2ccc(-c3cnn(C4CC4)c3)cn2c1=O,ΔTm,[1],0.73 °C
same,ΔTm,[2],-2.59 °C
same,ΔTm,[3],0.26 °C
same,ΔTm,[4],-0.28 °C
same,ΔTm,[5],0.08 °C
same,ΔTm,[6],0.06 °C
same,ΔTm,[7],-1.87 °C
same,ΔTm,[8],-1.92 °C
Cn1ncc2c(-c3c(-c4ccc(F)cn4)nn4c3COC(C)(C)C4)ccnc21,ΔTm,[1],0.22 °C
same,ΔTm,[2],0.28 °C
same,ΔTm,[3],-0.29 °C
same,ΔTm,[4],1.41 °C
same,ΔTm,[5],-0.58 °C
same,ΔTm,[6],0.32 °C
same,ΔTm,[7],-1.67 °C
same,ΔTm,[8],-1.33 °C
Cc1cccc(Nc2ccncc2S(=O)(=O)NC(=O)NC(C)C)c1,ΔTm,[1],0.72 °C
same,ΔTm,[2],-2.84 °C
same,ΔTm,[3],-0.02 °C
same,ΔTm,[4],-0.02 °C
same,ΔTm,[5],-0.74 °C
same,ΔTm,[6],0.43 °C
same,ΔTm,[7],-2.33 °C
same,ΔTm,[8],0.72 °C
CC(C)(C)OC(=O)N1CCN(C(=O)n2cc(-c3ccc(OC(F)(F)F)cc3)nn2)C(Cc2ccccc2)C1 (configuration not stated),ΔTm,[1],0.06 °C
same,ΔTm,[2],-0.12 °C
same,ΔTm,[3],0.53 °C
same,ΔTm,[4],-0.73 °C
same,ΔTm,[5],-0.69 °C
same,ΔTm,[6],-0.4 °C
same,ΔTm,[7],-1.5 °C
same,ΔTm,[8],-0.53 °C
O=C(CCCCCCNC(=O)c1cnc(N(c2ccccc2)c2ccccc2)nc1)NO,ΔTm,[1],0.66 °C
same,ΔTm,[2],-2.07 °C
same,ΔTm,[3],0.61 °C
same,ΔTm,[4],0.12 °C
same,ΔTm,[5],-0.11 °C
same,ΔTm,[6],-0.28 °C
same,ΔTm,[7],-0.51 °C
same,ΔTm,[8],-0.68 °C
COc1ccccc1C(=O)Nc1cc2c(cc1N1CCNC[C@H]1C)n(C)c(=O)n2C,ΔTm,[1],0.51 °C
same,ΔTm,[2],1.74 °C
same,ΔTm,[3],0.17 °C
same,ΔTm,[4],0.91 °C
same,ΔTm,[5],0.41 °C
same,ΔTm,[6],0.25 °C
same,ΔTm,[7],-0.29 °C
same,ΔTm,[8],0.27 °C
N[C@H](C(=O)O)[C@H](OCc1cccc(NC(=O)c2ccc(C(F)(F)F)cc2)c1)C(=O)O,ΔTm,[1],0.24 °C
same,ΔTm,[2],-3.61 °C
same,ΔTm,[3],-0.09 °C
same,ΔTm,[4],-0.32 °C
same,ΔTm,[5],-0.8 °C
same,ΔTm,[6],0.12 °C
same,ΔTm,[7],-2.5 °C
same,ΔTm,[8],0.13 °C
Nc1nc(C(F)(F)F)nc2c1nnn2C[C@H]1CN(Cc2nccs2)CCO1,ΔTm,[1],0.2 °C
same,ΔTm,[2],-2.15 °C
same,ΔTm,[3],0.32 °C
same,ΔTm,[4],-0.15 °C
same,ΔTm,[5],-0.98 °C
same,ΔTm,[6],0.32 °C
same,ΔTm,[7],-1.21 °C
same,ΔTm,[8],0.71 °C
